From PubChem BioAssay
An excerpt weighted towards active compounds, which were near 11% of everything screened.
ALDH1A1 block – ALDH1A1 (human) enzyme inhibition; P00352; Purified ALDH1A1, NADH fluorescence, propionaldehyde substrate; Potency, µM (highest dose often 75.3 µM), usual class: inhibitors; 220,000 compounds, 7.3% hits; AID 1030
KDM4E inh – inhibitors of human JMJD2E histone demethylase; B2RXH2; JMJD2E catalytic domain, FDH-coupled NADH fluorescence (FDH is formaldehyde dehydrogenase); Potency, µM (top dose mostly 57.1 µM), most hits filed as inhibitors; 230,000 compounds, 1.6% hits; further: nearly all actives have a fitted effect of over 50% in size
Target sequence (B2RXH2 1-337 limits assumed): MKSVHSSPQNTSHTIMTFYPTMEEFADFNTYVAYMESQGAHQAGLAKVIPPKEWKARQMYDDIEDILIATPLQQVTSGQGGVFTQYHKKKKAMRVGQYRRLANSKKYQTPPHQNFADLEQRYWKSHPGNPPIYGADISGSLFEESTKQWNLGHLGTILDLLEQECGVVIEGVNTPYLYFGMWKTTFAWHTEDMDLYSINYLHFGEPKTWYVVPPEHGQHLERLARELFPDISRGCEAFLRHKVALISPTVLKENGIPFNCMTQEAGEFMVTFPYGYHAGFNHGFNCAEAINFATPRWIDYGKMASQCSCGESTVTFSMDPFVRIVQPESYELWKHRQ
HPGD inh – HPGD (human) dehydrogenase inhibition | P15428 | purified HPGD, NADH fluorescence kinetic, PGE2 substrate | Potency, µM, actives largely listed as inhibitors | 150,000 compounds, 4.3% hits | AID 894
Target sequence (P15428 whole entry, looked up): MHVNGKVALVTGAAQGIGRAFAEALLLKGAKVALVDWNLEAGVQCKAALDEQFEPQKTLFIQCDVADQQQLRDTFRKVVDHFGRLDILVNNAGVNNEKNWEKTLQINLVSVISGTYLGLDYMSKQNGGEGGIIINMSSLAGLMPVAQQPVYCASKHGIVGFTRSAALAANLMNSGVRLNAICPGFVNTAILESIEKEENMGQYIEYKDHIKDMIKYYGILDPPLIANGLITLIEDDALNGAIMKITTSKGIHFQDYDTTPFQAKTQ
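NADH formation kinetics: reaction with 30 uM PGE2 and 1 mM NAD+ (final), 20 nM enzyme, Tris-HCl pH 8 with Tween 20, after 15 min compound preincubation at room temperature. Fluorescence change, last versus first of five reads.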
PNC inhibitor – blocks assembly of the perinucleolar compartment; PC3M PTB-GFP, PNC prevalence imaging, 16 h; active compounds read low; activity change (PNC), negative = inhibition, % at 10 µM; 140,000 compounds, 3.1% hits; AID 2417;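 active means readout at or below -70, meaning at least 70% loss of cells showing the perinucleolar compartment, a nuclear body marking cancer cells; inconclusive means readout between -30 and a set limit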
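Read-out is percentage of cells bearing a perinucleolar compartment, from automated 20x imaging of fixed, Hoechst-stained PC3M PTB-GFP cells. Cells were seeded 4 h, then exposed 16 h to compound (23 nl of library stock) in duplicate plates.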
A number is an active result; n = inactive; u = inconclusive; x = no result given; ! = not confirmed by another sample; [ ] = another dose, or the depositor's remark. Unless noted, the call rests on the fitted dose curve; in most records, active means well fitted inhibition curve with a large enough effect (not every such curve was filed as active); inconclusive means small, poorly fitted or top-dose-only effect, or another doubt; inactive means no such curve, though single readings can be large or run the other way.

SMILES	ALDH1A1 block	KDM4E inh	HPGD inh	PNC inhibitor
CC(N)CN (configuration not stated)	u	x	n	x
CC(C)CC1C(C#N)=C(N)SC(N)=C1C#N	3.55µM	u	31.6µM	u
S=c1[nH]nc(COc2ccc3ccccc3c2)o1	3.5µM	n	n	n
CSc1ncccc1C(=O)OCc1ccc(COC(=O)c2cccnc2SC)cc1	n	n	n	-108
CCOc1cc(/C=C2\C(=O)ON=C2C)ccc1OCc1ccccc1	3.55µM	n	7.08µM	n
CC1(C)CC(=O)C2=C(C1)NC(SCC(=O)Nc1ccccc1)=C(C#N)C21CCCCC1	22.4µM	u	u	n
COc1cc2c(cc1OC)C1N(CC2)C(=O)CCC12C(=O)CCCC2=O (configuration not stated)	n	x	u	x
Cn1nccc1CNC(=O)c1c(Cl)cnn1C	n	n	n	n
CC1(CC(=O)O)O[C@H]2CCCCC[C@H]2O1 (some centres not stated) (tested in a mixture with another compound)	n[13.5 µM]	x	n	x
Cc1cc(C)n(-c2nc3ccccc3c3nc(C)nn23)n1	n	n	n	n
Cc1ccc(-c2cn3cccc(C)c3n2)cc1	u	n	x	x
COc1ccc(NC(=O)COC(=O)/C=C/C(=O)OCC(=O)Nc2ccc(OC)c(Cl)c2)cc1Cl	11µM	n	n	n
COC(=O)c1ccc(C2/C(=C(/O)c3ccc(OC)cc3)C(=O)C(=O)N2Cc2ccco2)cc1 (configuration not stated)	18µM	u	n	n
COc1cc(S(=O)(=O)NCC2CCCO2)ccc1Br (configuration not stated)	n	n	n	-112
Cc1ccc(N(Cc2ccco2)C(=O)c2cccc(S(=O)(=O)N(C)C)c2)cc1	25.1µM	n	n	n
c1ccc(-c2nn3c(-c4ccco4)nnc3s2)nc1	24µM	n	n	n
O=C(Nc1cccc(S(=O)(=O)N2CCOCC2)c1)c1ccc2c(=O)n3c(nc2c1)CCCCC3	5.6µM	n	x	x
Cn1sc(NC(=O)c2ccc(Cl)cc2)nc1=O	22µM	n	u	n
O=[N+]([O-])c1ccc2[nH]c(O)c(N=NC3CCS(=O)(=O)C3)c2c1 (configuration not stated)	x	n	x	x
N#CC1=C(S)N(c2ccccc2)C(c2ccco2)NC1=O (configuration not stated)	n	n	x	x
COCCNCC(=O)Nc1ccccc1Sc1ccccc1	u	n	n	n
COC(=O)c1ccc(=O)c2nc3/c(=C/O)c(O)cc(=O)c3[nH]c12	x	8.9µM	x	x
COc1cccc(/C=N/Nc2nn3cnnc3c3ccccc23)c1	u	u	u	-80
Cc1ccc(NC(=O)CSC2=C(C#N)C(c3ccco3)CC(=O)N2)cc1 (configuration not stated)	14µM	n	n	n
O=C(CN1CCN(c2ccc(O)cc2)CC1)Nc1ccc(SC(F)F)cc1	8.9µM	u	n	n
SMILES	ALDH1A1 block	KDM4E inh	HPGD inh	PNC inhibitor
COCC(=O)N1CCC2(CC1)CCN(C(=O)Nc1cccc(F)c1)CC2	n	x	n	x
CC(C)C(=O)NC(c1ccco1)c1ccc2cccnc2c1O (configuration not stated)	n	u	n	n
Cc1ccc(/C=C(\C#N)C(=O)N2CCCC2)c(C)c1	n	n	x	x
O=C(CCl)N=c1sccn1Cc1ccc(Cl)cc1Cl	28µM	n	x	x
Cn1c(SCC(=O)N/N=C/c2ccccn2)nnc1-c1ccccc1	n	n	x	x
CCSc1nnc(NC(=O)Cc2cc(OC)c(OC)c(OC)c2)s1	n	n	x	x
COc1ccccc1CN1CCNC(=O)C1CC(=O)NCCCn1cccn1 (configuration not stated)	25µM	n	x	x
CC(C)(C)OC(=O)[C@H](C1N[C@@H](C(=O)O)C(C)(C)S1)N1C(=O)c2ccccc2C1=O (some centres not stated)	n[13.5 µM]	x	n	x
CN(C)c1ccc(-c2nn3c(-c4cccnc4)nnc3s2)cc1	u	u	n	u
Cc1nc(-c2ccc3c(c2)OCO3)cs1	n	n	n	n
COc1ccc(NCc2nnc(SCC(=O)N3CCCc4ccccc43)o2)cc1	u	n	n	n
Cn1cc(Br)c(C(=O)NC2C3CC4CC(C3)CC2C4)n1 (configuration not stated)	n	n	16µM	n
CC(=O)c1cc(O)c2ccccc2c1O	x	14µM	x	x
Cc1ccc(OCCCC(=O)Nc2ccccc2C(F)(F)F)cc1	n	n	n	n
CCOC(=O)c1cc(-c2cccs2)nn1CCC#N	14µM	n	n	u
FC(F)(F)c1nc(NCC2CCCO2)c2nnn(Cc3ccccc3Cl)c2n1 (configuration not stated)	n	n	x	x
CCCOC(=O)c1ccc(Cl)c(NC(=O)c2cccnc2)c1	u	n	x	x
CCOc1ccc(S(=O)(=O)NCc2ccco2)c2ccccc12	14µM	n	u	n
O=C1COc2ccc(C(=O)COC(=O)c3cnc(Cl)c(Cl)c3)cc2N1	1.3µM	n	x	x
Cc1c(C(=O)OC2CCCC2)[nH]c2c1C(=O)CC(c1ccco1)C2 (configuration not stated)	11µM	n	n	-108
Clc1c(-c2nnc3n2CCC3)sc2ccccc12	u	n	28µM	n
CCOC(=O)CCc1c(C)nc(-n2[nH]c(C)c(CCO)c2=O)[nH]c1=O	u	n	x	x
COc1ccc(C2C=C(C34CC5CC(CC(C5)C3)C4)NC(=S)N2)cc1OC (configuration not stated)	7.9µM	n	n	n
O=C(NCCC1=CCCCC1)c1ccc(Cl)c(S(=O)(=O)N2CCOCC2)c1	13µM	n	n	n
Cc1nc(-c2ccc([N+](=O)[O-])cc2)sc1C(=O)O	n	n	x	x
SMILES	ALDH1A1 block	KDM4E inh	HPGD inh	PNC inhibitor
Cc1ccc(NC(=O)c2ccc(-c3nn(C)c(=O)c4ccccc34)cc2)c(C)c1	8.9µM	n	13µM	n
CC1(C)CC(=O)C(N=Nc2cccc(F)c2C#N)=C(O)C1	x	n	x	x
NC(=O)CSc1nnc(-c2ccc([N+](=O)[O-])cc2)o1	n	n	x	x
CCCCCCNc1c([N+](=O)[O-])c(=O)sc2ccccc12	n	n	x	x
Cc1ccc(CNC(=O)CCS(=O)(=O)c2cc(Br)cc3c2N(C(=O)C2CC2)CC3)o1	10µM	n	u	u
CCN(CC)S(=O)(=O)c1ccc(Cl)c(C(=O)NCc2ccccc2Cl)c1	7.9µM	n	n	n
CCN(CC)S(=O)(=O)c1ccc(Cl)c(NC(=O)c2ccc(C#N)cc2)c1	u	n	n	-97
O=c1cc(CSc2nc3ccccc3[nH]2)c2ccccc2[nH]1	n	n	7.9µM	u
S=C(NCc1ccco1)NCC(c1ccco1)N1CCCCC1 (configuration not stated)	n	n	x	x
Cc1ccc(Cn2c(CN3CCOCC3)nc3c2c(=O)n(C)c(=O)n3C)cc1	10µM	n	n	-100
O=C(O)CCNC(=O)c1ccc(Br)o1	n	n	n	u
Cc1cccc(N2CCN(C(=O)COc3cccc4c3OC(C)(C)C4)CC2)c1C	n	n	n	u
